These results are taken from PubChem BioAssay.

Structures are written as SMILES. The source made the active and inactive calls. Unless noted, no rule for the calls is given here.

Assay [1] has as its system Wnt5a (protein binding on small-molecule microarray). Description: small molecules binding Wnt5a protein – biophysical, small-molecule microarray, 635/667 nm fluorescence, primary screen (AID 1142).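 Also: fluorescence read at 667 nm with signal to noise per printed feature.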 Particulars: 635 nm fluorescence, higher = more signal.
The nature of assay [2]: ATP-based viability of Huh7 replicon cells – cell-based, CellTiter-Glo luminescence, basal, 48 h, cytotoxicity control for HCV replication inhibitor project, primary screen (AID 1143).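 Also: Huh7 hepatoma cells carrying a hepatitis C replication reporter with no stimulus; test concentration not given here.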 Particulars: higher = more signal, called active from +8 up or from −8 down.
Assay [3] can be described thus: Pseudomonas biofilm growth suppression – PAO1 strain, BacTiter-Glo luminescence, LB-PBS, primary screen (AID 1144). The following applies: P. aeruginosa PAO1 biofilm, 12 h, higher = more signal.
The nature of assay [4]: basal CRE-LacZ reporter activity in PC12 – cell-based, unstimulated, primary screen (AID 1145). Particulars: no forskolin, luminescence, 4.5 h, higher = more signal, called active from +8 up or from −8 down.
A short description of assay [5]: forskolin-driven CRE-LacZ activity in PC12 – cell-based, CRE-LacZ reporter, forskolin-stimulated, primary screen (AID 1146).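 Also: PC12 cells with 6xCRE LacZ reporter stimulated by forskolin 10 µM; beta-galactosidase reporter signal reflecting CREB driven transcription.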 Particulars: luminescence, 4.5 h, higher = more signal, called active from +8 up or from −8 down.
The target of assay [6] is Streptavidin (Streptomyces avidinii) (UniProt P22629). Description: compounds binding control protein streptavidin – biophysical, small-molecule microarray, 635/667 nm fluorescence, artefact control for SMM compound annotation, primary screen (AID 1147).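 Also: signal reflects streptavidin binding to arrayed compounds as a control protein.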 The following applies: higher = more signal.
Assay [7] is described as follows: probe aInhba binding on compound microarray – biochemical, small-molecule microarray, 635/667 nm fluorescence, primary screen (AID 1148).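 Also: score merges 667nm spot fluorescence with signal-to-noise for antibody binding to printed compounds.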 Particulars: higher = more signal.
The target in assay [8] is Torsin-1A (Homo sapiens) (UniProt O14656). Description: TOR1A wild-type binding on microarray – cell lysate, small-molecule microarray, lysate, 635/667 nm, primary screen (AID 1149). Particulars: COS7 hTOR1A-WT lysate, 635 nm fluorescence, higher = more signal.
Assay [9] shares this target. In words: torsin A mutant lysate binding on microarrays – cell lysate, small-molecule microarray, COS7 lysate, 635/667 nm fluorescence, primary screen (AID 1150).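 Also: score pools 667 nm emission and signal to noise measuring lysate protein binding.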 Particulars: COS7 hTOR1A mutant lysate, 635 nm fluorescence, higher = more signal.
Assay [10] deals with Sonic hedgehog protein (Shh). In words: Sonic hedgehog microarray binding compounds – biochemical, small-molecule microarray, 635/667 nm fluorescence, primary screen (AID 1151).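 Also: Shh protein binding to compounds spotted on small-molecule microarray slides; score combines spot fluorescence intensity with signal-to-noise across triplicate slides.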 Particulars: 635 nm fluorescence, higher = more signal.
Assay [11] can be described thus: optical density shifts of acrAB sulA E. coli – strain DRC41, OD650, 48 h, E. coli filamentation inducer project, primary screen (AID 1152).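 Also: E. coli MC1000 strain DRC41 lacking acrAB efflux pump and sulA.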 The following applies: higher = more signal, called active from +8 up or from −8 down.
The nature of assay [12]: probe aLefty1 binding on compound microarray – biochemical, small-molecule microarray, 635/667 nm fluorescence, primary screen (AID 1153).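 Also: score merges spot fluorescence with signal-to-noise ratio from the scanned slide images.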 Particulars: higher = more signal.
Assay [13] is described as follows: plasmodial surface anion channel blockers, osmotic lysis – cell-based, P. falciparum Indochina, OD700, 1 h, primary screen (AID 1154). The following applies: P. falciparum Indochina infected RBC osmotic lysis, higher = more signal, called active from +8 up or from −8 down.
Assay [14] in a line: plasmodial surface anion channel blockers, osmotic lysis – cell-based, P. falciparum Indochina, OD700, 2 h, primary screen (AID 1155).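 Also: lysis reports solute entry through the parasite surface anion channel PSAC.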 The following applies: P. falciparum Indochina infected erythrocytes, higher = more signal, called active from +8 up or from −8 down.
Assay [15] can be described thus: changes in parasitized red cell lysis, either direction – P. falciparum Indochina, OD700, 3 h, PSAC antagonist project, primary screen (AID 1156). Particulars: P. falciparum-infected erythrocytes, osmotic lysis, higher = more signal, called active from +8 up or from −8 down.
Assay [16] can be described thus: plasmodial surface anion channel blockers, osmotic lysis – cell-based, P. falciparum Indochina, OD700, 18 h, primary screen (AID 1157). Particulars: P. falciparum Indochina infected erythrocytes, osmotic lysis OD700, 18 h; higher = more signal, called active from +8 up or from −8 down.
A short description of assay [17]: S6 kinase pathway phospho-S6 level changes – cell-based, A549, cytoblot, luminescence, serum-stimulated, primary screen (AID 1158).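 Also: serum-stimulated A549 lung adenocarcinoma cells; signal is phosphorylated S6 detected by cytoblot immunostaining with HRP secondary.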 The following applies: 5 h, higher = more signal.
Assay [18] has as its target NADPH oxidase 2 (Homo sapiens) (UniProt P04839). In words: compounds shifting NOX2 Amplex Red fluorescence – cell-based, HEK293-NOX2, PMA-stimulated, NOX inhibitor project, primary screen (AID 1159). Also: test concentration not given here. Particulars: 45 min, higher = more signal, called active from +8 up or from −8 down.
In assay [19] the target is NADPH oxidase 4 (Homo sapiens) (UniProt Q9NPH5). Description: compounds shifting NOX4 Amplex Red fluorescence – cell-based, HEK293-NOX4, tetracycline-induced, NOX inhibitor project, primary screen (AID 1160). The following applies: HEK293-NOX4, Amplex Red H2O2 fluorescence, 45 min; higher = more signal, called active from +8 up or from −8 down.
The target of assay [20] is NADPH oxidase 5 (Homo sapiens) (UniProt Q96PH1). In words: compounds shifting NOX5 Amplex Red fluorescence – cell-based, HEK293-NOX5, NOX inhibitor project, primary screen (AID 1161). Particulars: HEK293-NOX5, ionomycin, 45 min, higher = more signal.
Chain of NADPH oxidase 5 (Homo sapiens) (Q96PH1 whole entry, looked up): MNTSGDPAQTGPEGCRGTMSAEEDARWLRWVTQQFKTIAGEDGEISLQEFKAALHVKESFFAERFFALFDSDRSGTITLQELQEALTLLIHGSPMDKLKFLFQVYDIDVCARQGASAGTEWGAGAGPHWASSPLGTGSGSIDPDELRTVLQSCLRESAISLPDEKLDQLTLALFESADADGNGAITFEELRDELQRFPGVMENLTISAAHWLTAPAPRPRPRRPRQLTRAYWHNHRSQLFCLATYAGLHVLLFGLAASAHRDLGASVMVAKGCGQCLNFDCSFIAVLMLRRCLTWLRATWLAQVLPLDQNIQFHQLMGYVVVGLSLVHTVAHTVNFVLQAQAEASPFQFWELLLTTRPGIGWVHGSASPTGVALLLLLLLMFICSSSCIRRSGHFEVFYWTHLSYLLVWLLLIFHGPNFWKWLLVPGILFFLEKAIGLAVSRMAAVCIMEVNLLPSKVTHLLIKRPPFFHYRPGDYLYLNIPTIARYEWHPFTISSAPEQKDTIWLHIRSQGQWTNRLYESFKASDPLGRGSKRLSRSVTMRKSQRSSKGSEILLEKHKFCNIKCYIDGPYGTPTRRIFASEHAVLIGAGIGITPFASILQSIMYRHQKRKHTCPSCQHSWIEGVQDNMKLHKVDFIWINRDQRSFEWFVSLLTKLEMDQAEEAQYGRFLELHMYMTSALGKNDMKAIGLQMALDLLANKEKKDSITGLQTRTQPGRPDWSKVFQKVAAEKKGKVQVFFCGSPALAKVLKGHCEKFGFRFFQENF

Chain of NADPH oxidase 2 (Homo sapiens) (P04839 whole entry, looked up): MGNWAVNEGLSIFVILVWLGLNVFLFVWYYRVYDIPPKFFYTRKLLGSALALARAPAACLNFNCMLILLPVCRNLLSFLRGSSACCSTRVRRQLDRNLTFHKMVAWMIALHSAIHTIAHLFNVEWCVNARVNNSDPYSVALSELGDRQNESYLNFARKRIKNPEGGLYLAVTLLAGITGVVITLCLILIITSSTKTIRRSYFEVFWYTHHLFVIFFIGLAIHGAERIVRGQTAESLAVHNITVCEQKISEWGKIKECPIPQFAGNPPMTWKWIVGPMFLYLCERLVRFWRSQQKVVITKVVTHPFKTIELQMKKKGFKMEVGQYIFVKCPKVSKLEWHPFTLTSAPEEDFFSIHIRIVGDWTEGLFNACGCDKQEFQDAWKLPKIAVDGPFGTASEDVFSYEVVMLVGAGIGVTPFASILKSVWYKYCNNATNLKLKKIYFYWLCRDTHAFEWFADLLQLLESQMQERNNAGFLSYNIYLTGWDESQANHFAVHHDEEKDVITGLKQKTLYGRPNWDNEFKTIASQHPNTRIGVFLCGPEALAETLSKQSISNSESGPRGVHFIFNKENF
Chain of Streptavidin (Streptomyces avidinii) (P22629 whole entry, looked up): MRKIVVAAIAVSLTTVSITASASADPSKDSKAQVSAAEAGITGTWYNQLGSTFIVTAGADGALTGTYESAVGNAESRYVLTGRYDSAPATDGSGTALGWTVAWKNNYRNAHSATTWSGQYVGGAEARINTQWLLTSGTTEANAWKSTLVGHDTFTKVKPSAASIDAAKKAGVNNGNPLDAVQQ
Chain of NADPH oxidase 4 (Homo sapiens) (Q9NPH5 whole entry, looked up): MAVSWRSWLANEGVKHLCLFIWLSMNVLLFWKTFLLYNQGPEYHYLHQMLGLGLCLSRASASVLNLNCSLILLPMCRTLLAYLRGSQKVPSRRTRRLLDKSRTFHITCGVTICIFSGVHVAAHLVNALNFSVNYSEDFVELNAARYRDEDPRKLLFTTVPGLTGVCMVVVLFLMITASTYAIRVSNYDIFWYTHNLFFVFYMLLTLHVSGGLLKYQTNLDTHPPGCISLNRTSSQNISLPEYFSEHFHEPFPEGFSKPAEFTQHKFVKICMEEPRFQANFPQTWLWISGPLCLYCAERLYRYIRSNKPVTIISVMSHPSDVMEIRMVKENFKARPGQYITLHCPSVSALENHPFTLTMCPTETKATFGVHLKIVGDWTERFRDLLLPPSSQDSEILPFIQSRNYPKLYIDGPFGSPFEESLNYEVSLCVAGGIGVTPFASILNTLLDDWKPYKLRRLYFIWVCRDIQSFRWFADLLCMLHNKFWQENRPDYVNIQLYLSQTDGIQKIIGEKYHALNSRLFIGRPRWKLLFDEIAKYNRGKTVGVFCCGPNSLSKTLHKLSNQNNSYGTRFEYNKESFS
Chain of Torsin-1A (Homo sapiens) (O14656 whole entry, looked up): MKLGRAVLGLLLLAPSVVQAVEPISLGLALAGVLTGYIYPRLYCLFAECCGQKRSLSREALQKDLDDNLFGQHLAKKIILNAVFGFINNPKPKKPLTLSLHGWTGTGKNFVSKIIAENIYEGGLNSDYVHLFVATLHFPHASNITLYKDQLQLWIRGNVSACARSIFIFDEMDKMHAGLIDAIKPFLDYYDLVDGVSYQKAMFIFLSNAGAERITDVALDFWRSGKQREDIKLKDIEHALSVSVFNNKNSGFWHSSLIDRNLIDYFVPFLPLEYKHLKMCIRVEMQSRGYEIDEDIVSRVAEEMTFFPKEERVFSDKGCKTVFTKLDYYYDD

In the case of `CC=CC(O)C1C=CC2C(=O)N(C)C(=O)C2N1NC(=O)OC(C)(C)C` (stereo not given), the composite z-score amounted to 0.155 in [1]; 0.32 in [6]; 0.038 in assay [7]; 0.831 in assay [8]; 0.229 in [9]; 0.0729 in assay [10]. The compound also returned a composite z-score in assay [12] of 0.277. Besides, the z-score in [2] is 0.477 (inactive); in [3], 0.433 (inactive); in assay [4], 1.01 (inactive); in assay [5] it was 0.742 (inactive); in assay [11], -1.06 (inactive); in assay [13], -0.597 (inactive). The z-score in [14] was 0.43 (inactive); in assay [15] it was -0.0501 (inactive); in assay [16], 0.556 (inactive); in [17], -1.42; in [18] it was -0.798 (inactive); in assay [19], -1.37 (inactive). Further, in assay [20], the z-score is -1.22.

As to `C=CC(CO)NC(=O)OCC1c2ccccc2-c2ccccc21` (stereo not given), the composite z-score in [1] is 0.237; in [6], 0.0333; in [7], -0.183; in assay [8], 0.743; in [9] it was 0.724; in assay [10] it was 0.775. Also, the composite z-score in assay [12] was -0.188. Further, the z-score in assay [2] was 0.0812 (inactive); in assay [3], 0.219 (inactive); in [4] it was 1.03 (inactive); in [5] it was 0.584 (inactive); in assay [11], -0.878 (inactive); in assay [13], -0.0039 (inactive). Moreover, the z-score in assay [14] is -0.124 (inactive); in assay [15] it was -1.03 (inactive); in [16], 0.182 (inactive); in assay [17], 0.078; in assay [18] it was -0.385 (inactive); in [19] it was 0.0866 (inactive). The z-score in assay [20] turned out to be 0.23.

On to `Cc1ccc(S(=O)(=O)N2[C@@H](c3ccccc3)C(C(=O)O)=CC[C@H]2c2ccc(C#N)cc2)cc1`, for which the composite z-score in [1] was 0.111; in [6], 0.0546; in [7] it was -0.148; in [8] it was 0.834; in assay [9], 2.1; in [10], -0.133. In [12], this compound yielded a composite z-score of 0.114. The z-score in assay [2] was -0.478 (inactive); in assay [3], -0.236 (inactive); in assay [4] it was -0.275 (inactive); in assay [5], -0.551 (inactive); in [11], -1.22 (inactive); in assay [13], 4.02 (inactive). For the same compound, the z-score in assay [14] was 1.42 (inactive); in [15], 1.6 (inactive); in [16], 0.559 (inactive); in assay [17], -0.316; in assay [18], -0.229 (inactive); in assay [19], -1.62 (inactive). Besides, the z-score in assay [20] was -1.54.

For the compound `Cc1ccc(S[C@]2(C(=O)NCCN3CCOCC3)CC(=O)N(C3CCCCC3)[C@@H]2c2ccc(CO)cc2I)cc1`, the composite z-score in assay [1] is 0.328; in assay [6], 1.24; in [7], -0.117; in assay [8], 0.383; in assay [9] it was 1.15; in assay [10], 1.94. In assay [12], the composite z-score was -0.174. For the same compound, the z-score in assay [2] is -2.19 (inactive); in assay [3], -0.435 (inactive); in [4], -0.231 (inactive); in assay [5], 0.341 (inactive); in [11] it was 0.465 (inactive); in assay [13], 6.63 (inactive). Moreover, the z-score is 0.86 (inactive) in assay [14]; 1.68 (inactive) in assay [15]; 0.622 (inactive) in assay [16]; -0.439 in [17]; 0.832 (inactive) in assay [18]; 0.11 (inactive) in assay [19]. Besides, the z-score in [20] came to 2.6.

Consider `CC(C)[Si](C#CCCCC#N)(O[C@H](c1ccccc1)c1cn([C@H](C)c2ccccc2)nn1)C(C)C`, for which the composite z-score in assay [1] worked out at 0.0952; in assay [6], 0.492; in assay [7], 0.0183; in assay [8] it was 0.0529; in assay [9], 0.28; in [10] it was 1.09. In addition, in assay [12], the composite z-score was -0.0984. Also, the z-score in assay [2] was -1.75 (inactive); in assay [3], -0.0514 (inactive); in [4], -0.23 (inactive); in [5], 0.301 (inactive); in assay [11], 1.03 (inactive); in [13], 1.66 (inactive). Moreover, the z-score in assay [14] was 0.878 (inactive); in assay [15], 0.0478 (inactive); in assay [16], 0.211 (inactive); in [17] it was 0.147; in assay [18] it was 1.19 (inactive); in assay [19], 0.406 (inactive). Further, the z-score in [20] came out at 0.255.
